# NS1 function inh = blocks influenza NS1 protein function; Potency, µM (doses to about 46.1 µM), for the others: top-dose activity, positive = more growth; AID 2326; 270,000 compounds, 0.4% hits; calls by dose curve; also: potency is read from the fitted curve at half-maximal effect; actives are rising curves; nearly all actives have a fitted effect of over 50% in size
#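 Read-out: OD600 growth recovery of NS1-expressing budding yeast. Cells grown overnight at 30C in -URA glucose medium, washed, resuspended and diluted 1:100 in 2% galactose assay medium, pH 6.0. Same strain lacking NS1 served as positive control.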
# AmpC inh detg = inhibitors of E. coli AmpC beta-lactamase with detergent | P00811 | AmpC hydrolysis of nitrocefin, absorbance 480 nm, 0.01% Triton | Potency, µM (highest dose often 114 µM), without a hit: top-dose activity change, negative = inhibition, hits mostly inhibitors | 370,000 compounds, 0.041% hits | AID 485294;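 also: potency is read from the fitted curve at half-maximal effect; 0% = no-compound wells and -100% = no-enzyme wells; nearly all actives have a fitted effect of over 25% in size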
# Target sequence (P00811 whole entry, looked up): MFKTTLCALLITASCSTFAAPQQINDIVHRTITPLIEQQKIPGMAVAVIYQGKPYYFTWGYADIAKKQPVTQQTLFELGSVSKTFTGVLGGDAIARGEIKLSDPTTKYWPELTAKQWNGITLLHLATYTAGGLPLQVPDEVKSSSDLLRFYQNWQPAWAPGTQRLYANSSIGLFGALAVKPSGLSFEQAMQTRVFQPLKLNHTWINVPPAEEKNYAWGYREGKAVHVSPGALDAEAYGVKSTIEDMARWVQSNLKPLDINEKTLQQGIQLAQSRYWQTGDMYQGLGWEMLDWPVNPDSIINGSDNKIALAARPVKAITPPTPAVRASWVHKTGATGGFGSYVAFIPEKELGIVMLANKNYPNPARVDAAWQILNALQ
#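 20 mM phosphate pH 7.0 + 0.01% (detergent screen) or 0.0001% Triton X-100; 5.3 nM AmpC reagent; cpd preinc 15 min RT; nitrocefin (800 uM stock) to start; A480 q20 s × 4 min; Activity was normalised to no-enzyme and no-compound control wells.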
# Shiga toxin inh = inhibitors of Shiga toxin in Vero cells. Vero cells, Shiga toxin protein synthesis inhibition reporter. inhibition, % at 38.7 µM. 290,000 compounds, 9.2% hits; in the data active = inhibition mostly above about 28%, no sharp cut-off; inactive = mostly below about 43%; also: 0% is about no effect
# AmpC inh no detg = AmpC beta-lactamase inhibition without detergent | P00811 | AmpC nitrocefin hydrolysis, absorbance 480 nm, 0.0001% Triton | Potency, µM (top dose mostly 57.1 µM), for the others: at the highest dose activity change, negative = inhibition, most hits filed as inhibitors | 330,000 compounds, 0.52% hits;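 also: potency is read from the fitted curve at half-maximal effect; plate controls were no compound for no effect and no enzyme for full effect; nearly all actives have a fitted effect of over 20% in size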
#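 20 mM phosphate pH 7.0 + 0.01% (detergent screen) or 0.0001% Triton X-100; 5.3 nM AmpC reagent; cpd preinc 15 min RT; nitrocefin (800 uM stock) to start; A480 q20 s × 4 min; Activity was normalised to no-enzyme and no-compound control wells.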
# CHX counter = affects cycloheximide protein synthesis inhibition readout, counter-screen; cell reporter, cycloheximide protein synthesis inhibition counterscreen; max response, %; 300,000 compounds, 12% hits; AID 2314; in the data active = max response mostly above about 13%, no sharp cut-off; inactive = mostly below about 14%; also: read at 38.3 µM for the half of the compounds with a filed dose; 0% is about no effect
# Active calls of the source: *; ? = inconclusive; / = not tested or not shown; [ ] = another dose, or the depositor's remark. This excerpt belongs to a sample that is enriched for hits. Unless noted, calls follow the shape of the dose curve; as a rule, active = well fitted curve in the direction sought with a large enough effect; inconclusive = small, poorly fitted or top-dose-only effect, or another doubt; inactive = no such curve, though single readings can be large; an effect the other way counts as inactive or inconclusive.
SMILES,NS1 function inh,AmpC inh detg,Shiga toxin inh,AmpC inh no detg,CHX counter
CCOC(=O)CCc1c(C)nc2cc(-c3ccc(Cl)cc3)[nH]n2c1=O,1%,0%,-5,-11%,7
CC(=O)c1ccc(OCc2cc(C(=O)N(C)Cc3cc(C)no3)no2)cc1,-10%,0%,39*,24%,33*
CN(C)CCN(Cc1ccccc1)S(=O)(=O)c1cccc2cccnc12,0%,/,/,/,/
CCCc1nc2oc3ccccc3c(=O)c2c(=O)n1-c1ccccc1,-3%,-7%,55*,2%,33*
O=C(COc1ccc(Cl)cc1)Nc1ccc2c(c1)nc1n2CCOC1,-3%,0%,-5,4%,16
CC1Cc2cc(/C(O)=C3/C(=O)C(=O)N(CCCn4ccnc4)C3c3ccco3)ccc2O1 (stereo unspecified),0%,?,113*,-24%,33*
Cc1cccc(NC(=S)NNC(=O)c2sccc2C)c1,-8%,1%,107,-26%,25*
CCC(CC)C(=O)N=C1SC2CS(=O)(=O)CC2N1CCc1ccc(OC)cc1 (stereo unspecified),-24%,4%,-30,55%,-2
O=C(O)[C@@H](O)[C@@H](O)C1[O][Sb][O][C@@H]1CO (stereo partly specified),0%,/,/,/,/
CCOc1ccc(-c2cc(C(=O)NN)[nH]n2)cc1,?,-12%,44*,-18%,43*
COc1cc2c(cc1OC)-c1cc(Nc3cccc(C)c3)nc(=O)n1CC2,3%,5%,16,-32%,-1
O=C(CCCC(=O)N/N=C\c1ccccn1)N/N=C\c1ccccn1,14%,-2%,-20,-10%,0
O=C(CCSc1ccc(Cl)cc1)N1CCCCCC1,-17%,1%,61*,-3%,21*
COC(=O)c1ccccc1NC(=O)c1cccc(COc2ccccc2Cl)c1,-5%,-5%,89*,-21%,86*
COC(=O)c1ccc2c(=O)n(CCCCCC(=O)N3CCN(c4ccc(OC)cc4)CC3)c(=O)[nH]c2c1,/,7%,/,/,/
S=c1[nH]c(-c2ccccc2)cn1/N=C/c1ccc(Br)cc1,-1%,2%,36,-44%,20*
CCC(=O)NCCc1nc2cc(NC(=O)c3ccco3)ccc2n1C,1%,-5%,44*,-24%,15*
CC1CCOC2(O1)C(=O)Nc1ccccc12 (stereo unspecified),/,3%,-15,-13%,-4
CC(C)(C)c1ccc(OCc2nc3ccccc3n2CCOc2ccccc2)cc1,/,24%,/,/,/
Cc1ncc(CO)c2c1Oc1nc(-c3ccccc3Cl)nc(SCc3ccccc3F)c1C2,/,-6%,/,/,/
Clc1ccccc1-c1nc(-c2cccnc2)no1,-51%,0%,83*,/,25*
CCCCNC(=S)NNC(=O)c1cccnc1,7%,-1%,-8,-35%,6
Fc1cnc(Cl)nc1NC1CCCCC1,-1%,-1%,-4,-11%,0
CC(CCOS(N)(=O)=O)c1ccccc1 (stereo unspecified),-1%,-13%,4,-12%,-4
COc1ccc2nc(NC(=O)C34CC5CC(CC(NC(C)=O)(C5)C3)C4)sc2c1,-8%,-6%,45*,77%,49*
SMILES,NS1 function inh,AmpC inh detg,Shiga toxin inh,AmpC inh no detg,CHX counter
Cc1ccc(C)c(Nc2nc(-c3cccnc3)cs2)c1,-14%,-2%,111*,-21%,24*
O=C(CN1CCOCC1)Nc1nc2ccc(Cl)cc2s1,13%,-3%,38,22%,22*
CC1CCCCC12NC(=O)N(CC(=O)c1ccc(Cl)s1)C2=O (stereo unspecified),18%,-12%,1,-50%,-4
Cn1c(SCc2ccc(F)cc2)nc2ccc(C(=O)NCc3ccc(F)cc3)cc21,/,10%,/,/,/
O=C(Cc1ccc(-c2ccccc2)cc1)Nc1ncccc1O,-25%,?,80*,-17%,37*
O=C(c1cc(COc2c(F)cccc2F)on1)N1CCc2ccccc2C1,-9%,-1%,52*,-5%,10
COC(=O)c1c(NC(=O)C2CCCCC2C(=O)O)sc2c1CCCCC2 (stereo unspecified),6%,4%,84*,-15%,40*
COc1ccc(COC(=O)c2cccc(S(=O)(=O)N3CCN(C(C)=O)CC3)c2)cc1,/,-4%,/,233%,/
CCCCOC(=O)Nc1nc2ccc(OC)cc2s1,11%,-8%,53*,-4%,38*
O=C(Cc1ccc(Br)cc1)OCC(=O)N1CCOCC1,/,/,/,-2%,/

# Assay outcomes: PubChem, National Center for Advancing Translational Sciences (NCATS)
